Data taken from PubChem BioAssay (EPA / NIEHS).
Activity calls are given as the source filed them. Rule for the calls: active = hit-call score of the fitted dose curve at least 0.9, where 1 is the maximum; inactive = score below 0.9.

What was measured:
Settings in all cases: mRNA level, 48 h; actives raise or lower the signal
[1] = read-out: Glutathione S-Transferase (GSTA2), GSTA2 (gene 2939); assay: LTEA_HepaRG_GSTA2: Life Technologies and Expression Analysis (LTEA) Assay for Glutathione S-Transferase (GSTA2) using HepaRG (AID 2283497)
In short: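 qRT-PCR readout of GSTA2 transcript, normalized to three housekeeping genes, fitted bidirectionally against 0.5% DMSO baseline. Differentiated HepaRG cells received compound for 48 h at 8 concentrations (top 100 uM, half-log steps).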

[2] = read-out: Glutamate-cysteine ligase catalytic (GCLC), GCLC (gene 2729); assay: LTEA_HepaRG_GCLC: Life Technologies and Expression Analysis (LTEA) Assay for Glutamate-cysteine ligase catalytic (GCLC) using HepaRG (AID 2283498)
In short: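 HepaRG, 48 h exposure, 8-pt half-log series from 100 uM, 0.5% DMSO vehicle; TaqMan qRT-PCR for GCLC mRNA, housekeeping-normalized; bidirectional curve fit vs DMSO baseline.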

[3] = read-out: growth arrest and DNA damage 45 (GADD45G), GADD45G (gene 10912); assay: LTEA_HepaRG_GADD45G: Life Technologies and Expression Analysis (LTEA) Assay for growth arrest and DNA damage 45 (GADD45G) using HepaRG (AID 2283499)
In short: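 HepaRG, 48 h exposure, top 100 uM, half-log 8-point series, 0.5% DMSO vehicle, duplicates. Readout: GADD45G transcript by qRT-PCR (Fluidigm array), housekeeping-normalised (ACTB/GAPDH/POLR2A). Bidirectional curve fit vs DMSO baseline.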

[4] = read-out: Glutamate-cysteine ligase regulatory (GCLM), GCLM (gene 2730); assay: LTEA_HepaRG_GCLM: Life Technologies and Expression Analysis (LTEA) Assay for Glutamate-cysteine ligase regulatory (GCLM) using HepaRG (AID 2283500)
In short: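 HepaRG, 48 h dosing, 100 uM top, half-log x8, 0.5% DMSO vehicle. Readout: GCLM mRNA by TaqMan qRT-PCR, housekeeping-normalized (ACTB/GAPDH/POLR2A). Curves fit bidirectionally vs DMSO baseline.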

[5] = read-out: Glutathione S-transferase M3 (GSTM3), GSTM3 (gene 2947); assay: LTEA_HepaRG_GSTM3: Life Technologies and Expression Analysis (LTEA) Assay for Glutathione S-transferase M3 (GSTM3) using HepaRG (AID 2283501)
In short: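 qRT-PCR read-out of GSTM3 transcript, normalized to three housekeeping genes, from human HepaRG cells after 48 h chemical exposure. Eight-point half-log series, top 100 uM, 0.5% DMSO vehicle; gain or loss fitted relative to DMSO baseline.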

[6] = read-out: Heat shock 70 kDa protein 1 (HSPA1A), gene 3303; assay: LTEA_HepaRG_HSPA1A: Life Technologies and Expression Analysis (LTEA) Assay for Heat shock 70 kDa protein 1 (HSPA1A) using HepaRG (AID 2283502)
In short: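 HepaRG, 48 h exposure, 8-pt half-log CRC from 100 uM in 0.5% DMSO, duplicates. Readout: TaqMan qRT-PCR of HSPA1A mRNA, housekeeping-normalized (ACTB/GAPDH/POLR2A). Bidirectional fit vs 0.5% DMSO baseline.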

[7] = read-out: 3-Hydroxy-3-Methylglutaryl-CoA Synthase 2 (HMGCS2), HMGCS2 (gene 3158); assay: LTEA_HepaRG_HMGCS2: Life Technologies and Expression Analysis (LTEA) Assay for 3-Hydroxy-3-Methylglutaryl-CoA Synthase 2 (HMGCS2) using HepaRG (AID 2283504)
In short: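 qRT-PCR read-out of HMGCS2 transcript, normalised to three housekeeping genes, in HepaRG cells after 48 h chemical exposure. Eight-point curves from 100 uM, half-log dilutions, 0.5% DMSO vehicle; gain or loss fitted relative to DMSO baseline.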

HGF (gene 3082) = assay: LTEA_HepaRG_HGF: Life Technologies and Expression Analysis (LTEA) Assay for Hepatocyte Growth Facto (HGF) using HepaRG (AID 2283505)
In short: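 HepaRG, 48 h dosing, 8-pt half-log series from 100 uM in 0.5% DMSO, duplicates. Readout: TaqMan qRT-PCR of HGF mRNA, housekeeping-normalized; bidirectional curve fit vs DMSO baseline.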

[8] = read-out: Insulin Like Growth Factor 1 (IGF1), IGF1 (gene 3479); assay: LTEA_HepaRG_IGF1: Life Technologies and Expression Analysis (LTEA) Assay for Insulin Like Growth Factor 1 (IGF1) using HepaRG (AID 2283506)
In short: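 qRT-PCR readout of IGF1 mRNA, normalized to three housekeeping genes, after 48 h chemical exposure of HepaRG cells. Concentrations: 8-point half-log series, top 100 uM, 0.5% DMSO vehicle. Gain or loss fitted against DMSO baseline.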

[9] = read-out: Intercellular Adhesion Molecule 1 (ICAM1), ICAM1 (gene 3383); assay: LTEA_HepaRG_ICAM1: Life Technologies and Expression Analysis (LTEA) Assay for Intercellular Adhesion Molecule 1 (ICAM1) using HepaRG (AID 2283507)
In short: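 HepaRG, 48 h exposure, 8-pt half-log series from 100 uM, 0.5% DMSO vehicle, duplicates. Readout: TaqMan qRT-PCR mRNA, housekeeping-normalized (ACTB/GAPDH/POLR2A). Bidirectional curve fit vs DMSO baseline.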

[10] = read-out: Insulin-like growth factor-binding protein 1 (IGFBP1), IGFBP1 (gene 3484); assay: LTEA_HepaRG_IGFBP1: Life Technologies and Expression Analysis (LTEA) Assay for Insulin-like growth factor-binding protein 1 (IGFBP1) using HepaRG (AID 2283508)
In short: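 qRT-PCR mRNA read-out (TaqMan, Fluidigm array), normalised to three housekeeping genes; HepaRG cells, 48 h exposure, 8-pt half-log series from 100 uM, 0.5% DMSO vehicle; bidirectional curve fit vs DMSO baseline.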

[11] = read-out: Interleukin 6 (IL6), IL6 (gene 3569); assay: LTEA_HepaRG_IL6: Life Technologies and Expression Analysis (LTEA) Assay for Interleukin 6 (IL6) using HepaRG (AID 2283509)
In short: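 qRT-PCR read-out of IL6 transcript, normalized to three housekeeping genes, after 48 h chemical exposure of HepaRG cells; 8-point half-log series, top 100 uM, 0.5% DMSO vehicle. Bidirectional curve fitting against DMSO baseline.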

[12] = read-out: Interleukin 6 Receptor (IL6R), IL6R (gene 3570); assay: LTEA_HepaRG_IL6R: Life Technologies and Expression Analysis (LTEA) Assay for Interleukin 6 Receptor (IL6R) using HepaRG (AID 2283510);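 for AC50: differentiated human HepaRG liver cells in serum-free induction medium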
In short: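 HepaRG, 48 h exposure, 8-pt half-log series, top 100 uM, 0.5% DMSO vehicle, duplicates. Read-out: TaqMan qRT-PCR of IL6R transcript, housekeeping-gene normalized. Gain or loss fitted relative to DMSO baseline.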

[13] = read-out: Potassium channel subfamily K member 1 (KCNK1), KCNK1 (gene 3775); assay: LTEA_HepaRG_KCNK1: Life Technologies and Expression Analysis (LTEA) Assay for Potassium channel subfamily K member 1 (KCNK1) using HepaRG (AID 2283511)
In short: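 HepaRG, 48 h exposure, 8-pt half-log series top 100 uM, 0.5% DMSO vehicle, duplicates. Readout: KCNK1 transcript by qRT-PCR (Fluidigm array), housekeeping-normalized; bidirectional curve fit relative to DMSO baseline.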

[14] = read-out: Keratin 19 (KRT19), KRT19 (gene 3880); assay: LTEA_HepaRG_KRT19: Life Technologies and Expression Analysis (LTEA) Assay for Keratin 19 (KRT19) using HepaRG (AID 2283512)
In short: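 HepaRG, 48 h chemical exposure, 8-pt half-log CRC from 100 uM, 0.5% DMSO vehicle, duplicates. Readout: TaqMan qRT-PCR of KRT19 mRNA, housekeeping-normalized (ACTB/GAPDH/POLR2A). Bidirectional fit vs DMSO baseline.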

[15] = read-out: JUN Transcription Factor, JUN (gene 3725); assay: LTEA_HepaRG_JUN: Life Technologies and Expression Analysis (LTEA) Assay for JUN Transcription Factor using HepaRG (AID 2283513)
In short: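 HepaRG, 48 h exposure, 8-pt half-log series top 100 uM, 0.5% DMSO, duplicate. JUN mRNA by qRT-PCR (Fluidigm), housekeeping-normalized (ACTB/GAPDH/POLR2A); bidirectional curve fit vs DMSO baseline.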

[16] = read-out: Lipase C (LIPC), LIPC (gene 3990); assay: LTEA_HepaRG_LIPC: Life Technologies and Expression Analysis (LTEA) Assay for Lipase C (LIPC) using HepaRG (AID 2283514)
In short: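 HepaRG, 48 h exposure, 8-pt half-log series from 100 uM in 0.5% DMSO, duplicates. Readout: LIPC mRNA by Fluidigm qRT-PCR, housekeeping-normalized (ACTB/GAPDH/POLR2A). Gain or loss fitted bidirectionally against DMSO baseline.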

[17] = read-out: Lipoprotein lipase (LPL), LPL (gene 4023); assay: LTEA_HepaRG_LPL: Life Technologies and Expression Analysis (LTEA) Assay for Lipoprotein lipase (LPL) using HepaRG (AID 2283515)
In short: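 HepaRG, 48 h exposure, 8-pt half-log dilutions from 100 uM, 0.5% DMSO vehicle, duplicates; qRT-PCR (Fluidigm array) of LPL mRNA vs housekeeping genes; bidirectional curve fit relative to DMSO baseline.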

[18] = read-out: MicroRNA 122 (MIR122), gene 406906; assay: LTEA_HepaRG_MIR122: Life Technologies and Expression Analysis (LTEA) Assay for MicroRNA 122 (MIR122) using HepaRG (AID 2283516); note: the transcript read is the microRNA miR-122
In short: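 qRT-PCR read-out (TaqMan, Fluidigm array), normalized to three housekeeping genes; HepaRG cells dosed 48 h at 8 concentrations up to 100 uM in 0.5% DMSO, duplicate; gain or loss fitted against DMSO baseline.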

[19] = read-out: Hypoxia-inducible factor 1-alpha (Homo sapiens) (UniProt Q16665); assay: LTEA_HepaRG_HIF1A: Life Technologies and Expression Analysis (LTEA) Assay for Hypoxia-inducible factor 1 (HIF1A) Trancription factor using HepaRG (AID 2283503)
In short: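 Gain- or loss-of-signal HIF1A mRNA changes are fitted against a DMSO baseline. HepaRG cultures receive eight concentrations, highest 100 uM, for 48 h in serum-free induction medium with 0.5% DMSO.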

Measured: AC50

Hypoxia-inducible factor 1-alpha (Homo sapiens), sequence (Q16665 whole entry, looked up): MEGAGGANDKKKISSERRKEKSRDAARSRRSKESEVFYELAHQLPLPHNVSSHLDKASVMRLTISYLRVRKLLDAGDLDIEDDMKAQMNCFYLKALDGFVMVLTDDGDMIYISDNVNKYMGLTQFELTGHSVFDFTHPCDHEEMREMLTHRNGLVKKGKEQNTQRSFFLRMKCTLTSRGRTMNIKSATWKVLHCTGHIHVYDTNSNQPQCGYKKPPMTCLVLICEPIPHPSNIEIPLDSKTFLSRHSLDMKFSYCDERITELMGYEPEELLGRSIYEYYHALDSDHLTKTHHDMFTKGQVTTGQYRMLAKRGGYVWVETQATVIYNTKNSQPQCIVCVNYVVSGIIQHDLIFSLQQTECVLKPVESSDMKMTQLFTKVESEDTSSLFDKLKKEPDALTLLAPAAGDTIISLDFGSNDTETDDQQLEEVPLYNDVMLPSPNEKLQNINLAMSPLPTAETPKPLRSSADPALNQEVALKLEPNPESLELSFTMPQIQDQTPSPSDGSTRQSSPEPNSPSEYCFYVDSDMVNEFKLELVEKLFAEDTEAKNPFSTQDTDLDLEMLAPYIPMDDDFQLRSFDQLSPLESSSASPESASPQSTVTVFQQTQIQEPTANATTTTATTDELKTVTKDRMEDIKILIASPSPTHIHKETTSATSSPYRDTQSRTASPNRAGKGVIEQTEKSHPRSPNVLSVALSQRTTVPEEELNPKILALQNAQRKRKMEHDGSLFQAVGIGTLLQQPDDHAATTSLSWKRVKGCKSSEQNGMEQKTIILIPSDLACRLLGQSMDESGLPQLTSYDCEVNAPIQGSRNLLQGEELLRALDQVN

O=c1[nH]c2ccc(S(=O)CCN3CCC(Cc4ccc(F)cc4)CC3)cc2o1 (configuration not stated)
inactive: [2] | [5] | HGF (gene 3082) | [8] | [9] | [12] | [13] | [15] | [18]
active: [1] 87.5 µM | [3] 71.6 µM | [4] 50 µM | [6] 50 µM | [7] 74.7 µM | [10] 89.7 µM | [11] 63 µM | [14] 67.3 µM | [16] 82 µM | [17] 59.5 µM

CC(=O)OC[C@H]1O[C@@](COC(C)=O)(O[C@H]2O[C@H](COC(C)=O)[C@@H](OC(C)=O)[C@H](OC(C)=O)[C@H]2OC(C)=O)[C@@H](OC(C)=O)[C@@H]1OC(C)=O
inactive: all assays above

NC(=O)NO
active: [8] 14.3 µM
not listed: [19]
inactive: all other assays above

CC(C)CCO
not listed: [19]
inactive: all other assays above

Nc1ccc(Nc2ccccc2)cc1
active: [19] 50 µM | [7] 60.9 µM | [8] 50 µM | [14] 50 µM | [16] 83.4 µM
inactive: all other assays above

CC(C)c1cccc(C(C)C)c1N1C(=O)c2ccc(O)cc2C1=O
active: [7] 80.7 µM | HGF (gene 3082) 93 µM | [14] 88.7 µM | [16] 82.8 µM | [17] 83.4 µM | [18] 93.6 µM
not listed: [19]
inactive: all other assays above

CN(C)c1ccc(Cc2ccc(N(C)C)cc2)cc1
active: [3] 50 µM | [7] 88.4 µM | [8] 79.2 µM | [14] 40.8 µM | [16] 80.1 µM | [18] 50 µM
inactive: all other assays above

O=C1CCCCCN1
inactive: all assays above

Cc1[nH]cnc1C[C@H]1CCc2c(C)c3ccccc3n2C1=O
inactive: [4] | [5]
active: [1] 30.5 µM | [2] 29.7 µM | [3] 81.1 µM | [6] 56.9 µM | [7] 23.8 µM | HGF (gene 3082) 10.2 µM | [8] 17.8 µM | [9] 35.9 µM | [10] 37.2 µM | [11] 84 µM | [12] 79.3 µM | [13] 58.7 µM | [14] 11.5 µM | [15] 44.5 µM | [16] 27.7 µM | [17] 79 µM | [18] 14.1 µM

CC1(C)C(=O)N(Br)C(=O)N1Br
not listed: [19]
inactive: all other assays above

CC[C@H]1CC[C@H](NCc2cc3c(cc2OC)[C@H]2C[C@H]2C(=O)N3C)[C@H](c2ccccc2)N1
active: [3] 50 µM | [17] 50 µM
not listed: [6]
inactive: all other assays above

CC(C)(O)c1coc(S(=O)(=O)NC(=O)Nc2c3c(cc4c2CCC4)CCC3)c1
inactive: all assays above

CC1=CC(=O)CC(C)(C)C1
not listed: [19]
inactive: all other assays above
